From PubChem BioAssay come the findings set out here.

The source made the active and inactive calls. Unless noted, no rule for the calls is given here.

Experiment [1] in a line: hESC survival regulators, cell-based (AID 493140).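 Also: cells exposed to compounds for four days before counting.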 The conditions noted are these: human embryonic stem cell survival screen; stronger effect = higher value.
Experiment [2] in a line: sensitizers of A549 cells to miR-34 induction, primary screen, imaging, A549 dox-inducible miR-34, nuclei and caspase counts (AID 1347080;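 active = compounds whose cell count with miR-34 switched on is under 0.7 times the count with it off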). The conditions noted are these: A549 miR-34 inducible, Hoechst nuclei count, 48 h.
The nature of experiment [3]: inhibitors of Cryptococcus chitosan production, flow cytometry, Cibacron Brilliant Red staining (AID 1347148).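 Also: compound exposure lasted three days at 37 degrees C.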 Conditions: Cryptococcus neoformans chitosan, stronger effect = lower value; at 10 µM unless noted. For orientation: A flow cytometer gives signals particle by particle.
The nature of experiment [4]: phospholipid biosynthesis inhibitors in animal cells, primary screen, cell-based, LOPAC library, screen 4 (AID 1347384). The conditions noted are these: phospholipid biosynthesis inhibition screen, at 10 µM.
Experiment [5] in a line: liver-stage malaria parasite growth inhibition, primary screen, cell-based, HepG2, luciferase luminescence, HepG2 viability (AID 624349; in the data active = parasite load remaining mostly below about 12%, no sharp cut-off; inactive = mostly above about 10%;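 also: 100% = mean of DMSO negative control wells on the same plate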). The conditions noted are these: P. berghei liver stage in HepG2, luciferase luminescence, concentration not given here; parasite load remaining: stronger effect = lower value; viability: measured here: HepG2 viability without parasites.
Experiment [6] can be described thus: survival rescue of mitochondrial mutant cells in low glucose, primary screen, MELAS cybrids, Rieske KO mouse fibroblasts, CellTiter-Glo (AID 1508586;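 active = mean z-score across replicates of 1.96 or higher in either the MELAS or the Rieske mutant cell line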;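 also: z relative to plate mean and SD of compound and empty wells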). In general terms: In ATP-based viability assays light output follows the ATP content of the culture.
The nature of experiment [7]: viability rescue of complex I mutant cybrids, primary screen, cell-based, galactose medium, ATP luminescence (AID 1645843;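 active = z-score of at least 1.8 in each of two replicates, scored against plate mean and spread of sample wells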;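 also: positive z means more ATP and so rescue of galactose-driven cybrid death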). Conditions: complex I mutant cybrid cells, 72 h, stronger effect = higher value.
Experiment [8] in a line: circadian clock period modulators, cell-based, LOPAC library, luminescence reporter (AID 2774).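 Also: values are relative to mean of DMSO wells on each plate.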 The conditions noted are these: circadian reporter cells, at 7 µM, actives lie on both sides.
For experiment [9], the system named is Hepatitis C virus NS3 helicase. The experiment in a line: HCV NS3 helicase inhibitors, primary screen, biochemical, fluorescence polarization, LOPAC1280 library (AID 687035; in the data active = inhibition above about 37%). The conditions noted are these: Purified HCV NS3 helicase, Cy5-dT15 ssDNA binding fluorescence polarization; stronger effect = higher value; concentration not given here.
The nature of experiment [10]: Cy5 fluorescence quenching or enhancement artefacts, artefact control for HCV NS3 helicase inhibitor project, biochemical, LOPAC1280 (AID 687037). The conditions noted are these: Cy5-DNA-NS3h complex fluorescence interference counterscreen. A general note: A counterscreen serves to expose hits that act by an unwanted route or on another target.
Experiment [11] in a line: modifiers of HSF1 nuclear foci, imaging, Selleck Cancer Library (AID 1347162; in the data active = plate-normalised HSF1 focus index below about 0.46). Conditions: human cells, at 10 µM; SSMD: measured here: HSF1 foci SSMD mean; cell count: measured here: cell number; plate-normalised HSF1 focus index: stronger effect = lower value.
Setting [12] is: stronger effect = lower value, cell number ratio, induced over uninduced.
Where [13] appears, read: measured here: relative caspase fold change +Dox/-Dox.
[14] abbreviates: measured here: total cells with miR-34 induction, stronger effect = lower value.
Setting [15] is: measured here: total cells without miR-34 induction.
[16] abbreviates: MELAS cybrid survival, CellTiter-Glo 48 h, stronger effect = higher value.
Where [17] appears, read: Rieske KO mouse fibroblast survival, CellTiter-Glo 72 h.

As to `CC1=C(/C=C/C(C)=C\C=C\C(C)=C\C(=O)O)C(C)(C)CCC1`, in experiment [1], the survival was 82.2 (inactive). Moreover, the fold change in [2] (setting [12]) is 0.906 (inactive); in experiment [2] (setting [13]), 1.46. Also, the cell count was 5680 in experiment [2] (setting [14]) and 6260 in experiment [2] (setting [15]). Moreover, in experiment [3], the fold fluorescence is 4.39 (inactive).
Regarding `CN(C)CC(O)Cn1c2ccc(Br)cc2c2cc(Br)ccc21` (configuration not stated), the results for the fold change in experiment [2] (setting [12]) and in [2] (setting [13]) were 0.735 (inactive) and 1.58, respectively. Besides, the cell count worked out at 200 in experiment [2] (setting [14]) and 272 in experiment [2] (setting [15]). Further, the molecule was classed as inactive in [4].
On to `CCCCC[C@H](O)/C=C/C=C\CCCCCCCC(=O)O`, for which, in experiment [1], the survival is 87.8 (inactive). In addition, the fold change in experiment [2] (setting [12]) is 0.929 (inactive); in experiment [2] (setting [13]), 1.14. Further, the results for the cell count in [2] (setting [14]) and in experiment [2] (setting [15]) were 5740 and 6180, respectively. In addition, the fold fluorescence in experiment [3] is 6.42 [at 1 µM] (inactive).
With `O=c1[nH]cnc2c1CN=N2`, the parasite load remaining in experiment [5] was 22.2% (inactive). The viability in experiment [5] worked out at 60.5%. For the same molecule, the fold change in experiment [2] (setting [12]) is 0.891 (inactive); in experiment [2] (setting [13]), 1.16. Besides, the cell count is 9860 in experiment [2] (setting [14]) and 11100 in experiment [2] (setting [15]). Further, the result in [4] was inactive. The z-score in experiment [6] (setting [16]) was 0.591 (inactive); in experiment [6] (setting [17]), 0.624; in experiment [7], 0.315 (inactive).
As for `N=C(N)SCCc1ccc(CCSC(=N)N)cc1`, the period change in experiment [8] was -0.135 h (inactive). In experiment [9], the inhibition is -5% (inactive). Further, the fluorescence ratio (interference) in experiment [10] is 0.9 (inactive). For the same molecule, the fold change in [2] (setting [12]) was 1.11 (inactive); in [2] (setting [13]), 0.636. In addition, the figures for the cell count in experiment [2] (setting [14]), in experiment [2] (setting [15]) and in [11] were 5830, 5230 and 7320, respectively. Moreover, in experiment [11], the SSMD stood at 1.43. Besides, the plate-normalised HSF1 focus index in experiment [11] was 1.08 (inactive).
For `CCCCC/C=C\C/C=C\CCCCCCCC(=O)NCC(=O)O`, the survival in experiment [1] is 52.3 (inactive). Also, the fold change in experiment [2] (setting [12]) is 0.95 (inactive); in [2] (setting [13]), 1.28. In addition, the cell count in experiment [2] (setting [14]) was found to be 6210; in experiment [2] (setting [15]), 6540. The fold fluorescence in [3] is 3.7 (inactive).
Take `C=CC(=O)N1CCCC(n2nc(-c3ccc(Oc4ccccc4)cc3)c3c(N)ncnc32)C1` (configuration not stated): the fold change in [2] (setting [12]) was 0.863 (inactive); in experiment [2] (setting [13]), 0.762. Moreover, the cell count in experiment [2] (setting [14]) came out at 7670; in experiment [2] (setting [15]), 8890; in experiment [11], 7290. In experiment [11], the SSMD turned out to be 2.74. The plate-normalised HSF1 focus index in experiment [11] is 1.17 (inactive). The results for the z-score in experiment [6] (setting [16]) and in experiment [6] (setting [17]) were -0.153 (inactive) and -0.517, respectively.
On to `CO/N=C(\C(=O)N[C@@H]1C(=O)N2C(C(=O)O)=C(COC(C)=O)CS[C@H]12)c1csc(N)n1`, for which the parasite load remaining in [5] is 16.7% (inactive). The molecule further gave a viability in experiment [5] of 71.5%. Moreover, the fold change was 0.894 (inactive) in experiment [2] (setting [12]) and 1.17 in [2] (setting [13]). For the same molecule, the values for the cell count in [2] (setting [14]) and in experiment [2] (setting [15]) were 9420 and 10500, respectively. The outcome in [4] was inactive. Further, the figures for the z-score in experiment [6] (setting [16]), in experiment [6] (setting [17]) and in experiment [7] were 0.329 (inactive), 0.781 and -0.18 (inactive), respectively.
In the case of `CN1C2CC(OC(=O)[C@H](CO)c3ccccc3)CC1C1OC12` (some centres not stated), in experiment [8], the period change is 0.01 h (inactive). The survival in experiment [1] was 4.58 (inactive). Moreover, the inhibition in experiment [9] was -4% (inactive). Also, the fluorescence ratio (interference) in [10] was 1 (inactive). Besides, the fold change in experiment [2] (setting [12]) was 0.96 (inactive); in experiment [2] (setting [13]) it was 0.75. The cell count in experiment [2] (setting [14]) turned out to be 10100; in experiment [2] (setting [15]), 10500. The molecule was called inactive in experiment [4]. Further, the z-score in [7] was 0.535 (inactive).

The viability is the share of living cells, or the viability signal relative to a control. Usually inhibition stands for the drop in the measured response relative to a control, in per cent.
